# Experimental data: PubChem BioAssay (EPA / NIEHS)
# Several values for one entry are separate records, joined by “and”; a condition that tells them apart may be missing. Identical values can stand only once. Some structures have more than one record in an assay (separate samples or runs), and their calls can disagree. Activity calls are given as the source filed them. How the source made its calls: active means hit-call score of the fitted dose curve at least 0.9, where 1 is the maximum; inconclusive means response in the unintended direction; inactive means score below 0.9.
# Assay: Tanguay_ZF_120hpf_ActivityScore_legacy: (Legacy) Oregon State University Tanguay Lab 120 Hour Post-fertilization zebrafish Assay Score for Activity (AID 2283742);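 on AC50: static exposure from 6 hpf until 120 hpf at 28 °C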
# Method: Tanguay_ZF_120hpf_legacy is a whole embryo, multiplexed endpoint assay using zebrafish larvae exposed for 120 hours post fertilization on a 96-well plate.Tanguay_ZF_120hpf_ActivityScore_legacy is one of one assay component(s) measured or calculated from the Tanguay_ZF_120hpf_legacy assay. It is designed to make measurements of developmental malformations and mortality as detected with brightfield microscopy and combines scoring from 18 other assay components measuring more specific morphologies.Data from the assay component Tanguay_ZF_120hpf_ActivityScore_legacy was analyzed into 1 assay endpoints. This assay endpoint, Tanguay_ZF_120hpf_ActivityScore_legacy, was analyzed in the positive analysis fitting direction relative to DMSO as the negative control and baseline of activity. Using a type of morphology reporter, gain-of-signal activity can be used to understand changes in developmentals as they relate to the whole embryo. To generalize the intended target to other relatable targets, this assay endpoint is annotated to the zebrafish development intended target family, where the subfamily is embryonic morphogenesis and mortality.
# Zebrafish husbandry: Tropical 5D wild-type adult zebrafish were housed in at an approximate density of 1000 per 100 gallon tank at the Sinnhuber Aquatic Research Laboratory, Oregon State University, Corvallis, OR. Each tank was kept at standard laboratory conditions of 28C on a 14-h light/10-h dark photoperiod in fish water consisting of reverse osmosis water supplemented with a commercially available salt (Instant Ocean). Spawning funnels were placed into the tanks the night prior, and embryos were collected and staged. To increase bioavailability, the chorion was enzymatically removed using pronase (63.6mg/ml, >/= 3.5U/mg, Sigma-Aldrich: P5147) at 4 hours post fertilization (hpf) using a custom automated dechorionator.Chemical exposures: Six hpf dechorionated embryos were placed 1 embryo per well in a 96-well plate prefilled with 90 ul of EM using automated embryo placement systems (AEPS). Ten microliters of each row of dilution plate 2 was added to 2 exposure plates. The final DMSO concentration used was 0.64% (vol/vol). Thirty-two embryos were also exposed to 5uM trimethyltin chloride (positive control). Plates were sealed to prevent evaporation and foil covered to reduce light exposure and kept in a 28C incubator. Embryos were statically exposed until 120 hpf. At 24 hpf, embryos were assessed for photomotor response using a custom photomotor response analysis tool (PRAT) and for developmental toxicity endpoints (MO24: mortality at 24 hpf, DP: developmental progression, SM: spontaneous movement, and NC: notochord distortion). At 120 hpf, locomotor activity was measured using Viewpoint Zebralab and assessed for 18 endpoints. Zebrafish acquisition and analysis program (ZAAP), a custom program designed to inventory, acquire, and manage zebrafish data, was used to collect developmental endpoints as either present or absent (i.e., binary responses were recorded). If mortality occurred for an embryo (at either 24 or 120 hpf), the non-mortality endpoints were not measured.
SMILES,outcome,AC50
OCCOc1ccccc1,inactive,
CNC(=O)/C=C(\C)OP(=O)(OC)OC,inactive,
CC(C)N(C(=O)COc1nnc(C(F)(F)F)s1)c1ccc(F)cc1,inactive,
CCc1ccc(C(=O)NN(C(=O)c2cc(C)cc(C)c2)C(C)(C)C)cc1,inactive,
CC[C@H](C)[C@H]1O[C@]2(C=C[C@@H]1C)C[C@@H]1C[C@@H](C/C=C(\C)[C@@H](O[C@H]3C[C@H](OC)[C@@H](O[C@H]4C[C@H](OC)[C@@H](O)[C@H](C)O4)[C@H](C)O3)[C@@H](C)/C=C/C=C3\CO[C@@H]4[C@H](O)C(C)=C[C@@H](C(=O)O1)[C@]34O)O2 (tested in a mixture with another compound),,8.55 µM (active)
CNC(=O)Oc1ccccc1OC(C)C,inactive,
ClC1C(Cl)C(Cl)C(Cl)C(Cl)C1Cl (stereo not given),inactive,
C[C@H]1[C@H](c2ccc(Cl)cc2)SC(=O)N1C(=O)NC1CCCCC1,inactive,
O=C(Nc1ccccc1)Nc1cnns1,inactive,
O=[N+]([O-])/N=C1\NCCN1Cc1ccc(Cl)nc1,inactive,
CN1CSC(=S)N(C)C1,,0.0296 µM (active)
CC(C)(C)C(O)C(Oc1ccc(Cl)cc1)n1cncn1 (stereo not given),,26.3 µM (active) and 43 µM (active) and 47 µM (active)
C#CCN1C(=O)COc2cc(F)c(N3C(=O)C4=C(CCCC4)C3=O)cc21,inactive,
N#Cc1c(Cl)c(Cl)c(Cl)c(C#N)c1Cl,,45 µM (active)
N#CN,inactive,
CCC(C)(C)C(=O)OC1=C(c2ccc(Cl)cc2Cl)C(=O)OC12CCCCC2,inactive,
Clc1ccccc1-c1nnc(-c2ccccc2Cl)nn1,inactive,
O=C(NC(=O)c1c(F)cccc1F)Nc1ccc(OC(F)(F)C(F)OC(F)(F)F)c(Cl)c1 (stereo not given),inactive,
Cc1[nH]c(=O)n(C(C)(C)C)c(=O)c1Cl,inactive,
CCN(CC)C(=O)SCc1ccc(Cl)cc1,inactive,

SMILES,outcome,AC50
CCC(C)(NC(=O)c1cc(Cl)c(C)c(Cl)c1)C(=O)CCl (stereo not given),inactive,
O=C(O)C(F)(F)C(F)(F)C(F)(F)C(F)(F)C(F)(F)C(F)(F)C(F)(F)F,inactive,
CC(C)(C)C(O)/C(=C\c1ccc(Cl)cc1Cl)n1cncn1 (stereo not given),,94.2 µM (active)
Oc1cc(Cl)ccc1Oc1ccc(Cl)cc1Cl,inactive,41.4 µM (active) and 46.5 µM (active)
O=S1OCC2C(CO1)C1(Cl)C(Cl)=C(Cl)C2(Cl)C1(Cl)Cl (stereo not given),inactive,
COc1nn(CSP(=S)(OC)OC)c(=O)s1,inactive,
O=C(O)COc1ccc(Cl)cc1Cl,inactive,
CCCN(CCOc1c(Cl)cc(Cl)cc1Cl)C(=O)n1ccnc1,inactive,
O=C(O)CCCOc1ccc(Cl)cc1Cl,inactive,
CC1(C)C(C=C(Cl)Cl)C1C(=O)OC(C#N)c1ccc(F)c(Oc2ccccc2)c1 (stereo not given),inactive,
COP(=S)(OC)Oc1ccc([N+](=O)[O-])cc1,inactive,
CNC(=O)CSP(=S)(OC)OC,inactive,
CCOCN(C(=O)CCl)c1c(C)cccc1CC,,46 µM (active)
Oc1ccc(Cl)cc1Cc1ccccc1,,37.1 µM (active) and 23.4 µM (active) and 22.3 µM (active)
O=C1c2ccccc2C(=O)N1SC(Cl)(Cl)Cl,inactive,
CCCN(CCC)c1c([N+](=O)[O-])cc(C(F)(F)F)cc1[N+](=O)[O-],inactive,
O=[N+]([O-])c1c(Cl)c(Cl)c(Cl)c(Cl)c1Cl,inactive,
COP(=O)(OC)OC=C(Cl)Cl,inactive,
CCOC1Oc2ccc(OS(C)(=O)=O)cc2C1(C)C (stereo not given),inactive,
